From PubChem BioAssay (NCI)
Compounds without any hit were thinned out: in the full panel of roughly 79,000, 15% have a hit. Calls of active or inactive are those of the source. No stated cut-off is given here; in the data, active means growth inhibition above about 70%; inactive means the rest.

What was measured:
[1] = NCI Yeast Anticancer Drug Screen. Data for the rad52 strain (AID 147);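 further: 0% = growth of vehicle-treated control cultures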; settings: S. cerevisiae rad52 mutant growth inhibition, active compounds read high
How it was run: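 Read-out: growth inhibition versus vehicle-treated controls. Cells were a DNA repair-deficient yeast strain treated with compounds.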

[2] = NCI Yeast Anticancer Drug Screen. Data for the wt1 strain (AID 149);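 further: 0% = growth of vehicle-treated wt1 cultures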; settings: S. cerevisiae wt1 strain (SPY 50644) growth inhibition, active compounds read high
How it was run: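 Each compound is tested on wt1 yeast and the loss of growth versus vehicle gives the inhibition value.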

[3] = NCI Yeast Anticancer Drug Screen. Data for the rad50EPP+ strain (AID 151);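 further: 0% = growth of vehicle-treated control cultures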; settings: S. cerevisiae rad50 mutant strain, active compounds read high
How it was run: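 Growth inhibition read against vehicle controls in rad50EPP+ yeast, a strain altered in DNA damage repair, after compound exposure.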

[4] = NCI Yeast Anticancer Drug Screen. Data for the mgt1 strain (AID 153); settings: S. cerevisiae mgt1 mutant growth inhibition, active compounds read high
How it was run: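 mgt1 yeast grown with test compound; read-out is growth inhibition versus vehicle-treated cultures.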

[5] = NCI Yeast Anticancer Drug Screen. Data for the rad50 strain (AID 155);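 further: 0% = growth of vehicle-only cultures of the same strain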; settings: S. cerevisiae rad50 strain growth inhibition, active compounds read high
How it was run: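 Vehicle-treated cultures provide the reference for the growth inhibition reported for compound-exposed, repair-deficient yeast.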

[6] = NCI Yeast Anticancer Drug Screen. Data for the mec2-1 strain (AID 157); settings: S. cerevisiae mec2-1 strain, active compounds read high
How it was run: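 Yeast mec2-1 mutant treated with compound. Readout: growth inhibition vs vehicle controls.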

[7] = NCI Yeast Anticancer Drug Screen. Data for the rad14 strain (AID 159);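 further: 0% = growth of vehicle-treated control cultures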; settings: S. cerevisiae rad14 strain growth inhibition, active compounds read high
How it was run: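 Inhibition of growth is reported for a repair-deficient yeast mutant following compound treatment, calculated relative to cultures that received vehicle.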

[8] = NCI Yeast Anticancer Drug Screen. Data for the sgs1 mgt1 strain (AID 161);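 further: 0% = growth of cultures given vehicle only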; settings: S. cerevisiae sgs1 mgt1 strain, active compounds read high
How it was run: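 Inhibition of yeast growth, normalised to vehicle-treated controls, is reported for a strain bearing genetic alterations in DNA damage repair.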

[9] = NCI Yeast Anticancer Drug Screen. Data for the CLN2oe strain (AID 163);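 further: 0% = growth of vehicle-only control cultures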; settings: S. cerevisiae CLN2oe strain, active compounds read high
How it was run: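 Read-out: yeast growth inhibition, expressed relative to vehicle-only controls. The strain bears an engineered cell-cycle alteration.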

[10] = NCI Yeast Anticancer Drug Screen. Data for the cln2 rad14 strain (AID 165);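 further: 0% = growth equal to vehicle treated cultures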; settings: S. cerevisiae cln2 rad14 strain, active compounds read high
How it was run: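 cln2 rad14 yeast strain; compound exposure; growth inhibition read vs vehicle controls.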

[11] = NCI Yeast Anticancer Drug Screen. Data for the bub3 strain (AID 167); settings: S. cerevisiae bub3 mutant strain, active compounds read high
How it was run: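 Mutant yeast screening strain plus compound; vehicle-treated cultures serve as the 0% inhibition reference.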

[12] = NCI Yeast Anticancer Drug Screen. Data for the wt2 strain (AID 169); settings: S. cerevisiae wt2 strain growth inhibition, active compounds read high
How it was run: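 Read-out: growth inhibition versus vehicle-treated control cultures after compound exposure of the yeast strain.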

[13] = NCI Yeast Anticancer Drug Screen. Data for the mlh1 strain (AID 171);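 further: 0% = growth of vehicle-treated control cultures of the same strain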; settings: S. cerevisiae mlh1 strain growth inhibition, active compounds read high
How it was run: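 Read-out: growth inhibition versus vehicle controls. Strain: engineered yeast with a defined DNA repair or cell cycle defect, compound-treated.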

[14] = NCI Yeast Anticancer Drug Screen. Data for the sgs1 strain (AID 173);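 further: 0% = growth of vehicle-only control cultures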; settings: S. cerevisiae sgs1 mutant, active compounds read high
How it was run: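 Read-out: yeast growth inhibition relative to vehicle controls, following compound exposure of a strain with a defined DNA repair/cell cycle alteration.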

[15] = NCI Yeast Anticancer Drug Screen. Data for the mlh1 rad18 strain (AID 175); settings: S. cerevisiae mlh1 rad18 strain growth inhibition, active compounds read high
How it was run: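 Yeast w/ defined DNA-repair lesions; compound exposure; growth vs vehicle controls → % inhibition.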

[16] = NCI Yeast Anticancer Drug Screen. Data for the rad18 strain (AID 177); settings: S. cerevisiae rad18 mutant growth inhibition, active compounds read high
How it was run: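 Readout: growth inhibition vs vehicle controls. Cells: genetically altered yeast strain, DNA repair defect.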

[17] = at 5.0 µM (retest, dose inferred, filed as 0.5)
[18] = at 50.0 µM (retest, dose inferred, filed as 5.0)

Measured: growth inhibition

O=C(O)c1cccc2cccc(-c3c4ccc(=O)cc-4oc4cc(O)ccc34)c12
active: [1]; at 11.0 µM 79% | [1]; at 33.0 µM 78% | [1]; at 100.0 µM 94% | [2]; at 100.0 µM 94% | [3]; at 11.0 µM 70% | [3]; at 33.0 µM 73% | [3]; at 100.0 µM 93% | [4]; at 11.0 µM 79% | [4]; at 33.0 µM 88% | [4]; at 100.0 µM 96% | [5]; at 11.0 µM 82% | [5]; at 33.0 µM 79% | [5]; [18] 97% | [5]; at 50.0 µM 90.5% | [5]; at 100.0 µM 92% | [6]; at 11.0 µM 85% | [6]; at 33.0 µM 85% | [6]; [18] 94% | [6]; at 50.0 µM 91.5% | [6]; at 100.0 µM 93% | [7]; at 33.0 µM 74% | [7]; at 100.0 µM 93% | [8]; [18] 95% | [9]; at 11.0 µM 70% | [9]; at 33.0 µM 81% | [9]; at 100.0 µM 90% | [10]; [18] 95% | [11]; [17] 72% | [11]; at 11.0 µM 91% | [11]; at 33.0 µM 93% | [11]; [18] 94% | [11]; at 100.0 µM 92% | [12]; at 33.0 µM 85% | [12]; at 100.0 µM 96% | [13]; at 33.0 µM 87% | [13]; at 100.0 µM 91% | [14]; at 11.0 µM 74% | [14]; at 33.0 µM 85% | [14]; at 100.0 µM 95% | [15]; [18] 98% | [15]; at 50.0 µM 90% | [16]; at 11.0 µM 71% | [16]; at 33.0 µM 79% | [16]; at 100.0 µM 94%
inactive: [1]; at 1.2 µM 8% | [1]; at 3.7 µM 33% | [2]; at 1.2 µM -5% | [2]; at 3.7 µM 5% | [2]; at 11.0 µM 54% | [2]; at 33.0 µM 69% | [3]; at 1.2 µM 10% | [3]; at 3.7 µM 29% | [4]; at 1.2 µM 20% | [4]; at 3.7 µM 41% | [5]; at 1.2 µM 29% | [5]; at 3.7 µM 56% | [5]; [17] 29% | [6]; at 1.2 µM 18% | [6]; at 3.7 µM 24% | [6]; [17] 53% | [7]; at 1.2 µM 10% | [7]; at 3.7 µM 13% | [7]; at 11.0 µM 55% | [8]; [17] 1% | [9]; at 1.2 µM 16% | [9]; at 3.7 µM 9% | [10]; [17] 61% | [11]; at 1.2 µM 34% | [11]; at 3.7 µM 69% | [12]; at 1.2 µM 17% | [12]; at 3.7 µM 26% | [12]; at 11.0 µM 48% | [13]; at 1.2 µM 7% | [13]; at 3.7 µM 18% | [13]; at 11.0 µM 63% | [14]; at 1.2 µM 34% | [14]; at 3.7 µM 31% | [15]; [17] 27% | [16]; at 1.2 µM 18% | [16]; at 3.7 µM 23%

O=C(CCc1ccccc1)ON1C(=S)C(c2ccccc2)(c2ccccc2)N=C1Sc1ccccc1
inactive: [1]; at 1.2 µM 13% | [1]; at 3.7 µM 9% | [1]; at 11.0 µM 19% | [1]; at 33.0 µM 23% | [1]; at 100.0 µM 36% | [2]; at 1.2 µM 6% | [2]; at 3.7 µM 6% | [2]; at 11.0 µM 13% | [2]; at 33.0 µM 14% | [2]; at 100.0 µM 17% | [3]; at 1.2 µM 0% | [3]; at 3.7 µM -6% | [3]; at 11.0 µM 1% | [3]; at 33.0 µM 7% | [3]; at 100.0 µM 5% | [4]; at 1.2 µM 44% | [4]; at 3.7 µM 50% | [4]; at 11.0 µM 51% | [4]; at 33.0 µM 54% | [4]; at 100.0 µM 56% | [5]; at 1.2 µM 36% | [5]; at 3.7 µM 34% | [5]; at 11.0 µM 31% | [5]; at 33.0 µM 29% | [5]; at 50.0 µM 50% | [5]; at 100.0 µM 28% | [6]; at 1.2 µM 22% | [6]; at 3.7 µM 14% | [6]; [17] 23% | [6]; at 11.0 µM 6% | [6]; at 33.0 µM 7% | [6]; at 50.0 µM 61% | [6]; at 100.0 µM 26% | [9]; at 1.2 µM 4% | [9]; at 3.7 µM -8% | [9]; at 11.0 µM -4% | [9]; at 33.0 µM 19% | [9]; at 100.0 µM 57% | [10]; [17] -2% | [10]; [18] 35% | [10]; at 50.0 µM 45.9% | [11]; at 1.2 µM 6% | [11]; at 3.7 µM -10% | [11]; [17] -1% | [11]; at 11.0 µM -5% | [11]; at 33.0 µM -7% | [11]; [18] 32% | [11]; at 100.0 µM 22% | [12]; at 1.2 µM 1% | [12]; at 3.7 µM -4% | [12]; at 11.0 µM 0% | [12]; at 33.0 µM 14% | [12]; at 100.0 µM 44% | [13]; at 1.2 µM 44% | [13]; at 3.7 µM 50% | [13]; at 11.0 µM 51% | [13]; at 33.0 µM 54% | [13]; at 100.0 µM 56% | [14]; at 1.2 µM 43% | [14]; at 3.7 µM 44% | [14]; at 11.0 µM 46% | [14]; at 33.0 µM 49% | [14]; at 100.0 µM 56% | [15]; [17] 28% | [16]; at 1.2 µM 21% | [16]; at 3.7 µM 19% | [16]; at 11.0 µM 10% | [16]; at 33.0 µM 21% | [16]; at 100.0 µM 40%
active: [5]; [17] 91% | [5]; [18] 96% | [6]; [18] 94% | [11]; at 50.0 µM 78.7% | [15]; [18] 86% | [15]; at 50.0 µM 88.8%
